Experimental data: PubChem BioAssay AID2165 (The Scripps Research Institute Molecular Screening Center, 2009)
Unmarked numbers belong to inactive results. The source made the active and inactive calls. Cut-off read from the data, not from the text of the source: active = IC50 below about 9 µM; inactive = the rest.

System: Ba/F3 Cytotoxicity
Experiment: JAK2V617F project follow-up: kinase, reporter, cytotoxicity – HEL and Ba/F3 cells, late-stage follow-up (AID 2165)
Details: JAK2V617F panel: kinase, IRF1 reporter

| SMILES | IC50 |
| --- | --- |
| Cc1ccc(O)c(NC(=O)COc2ccc(C3CCCCC3)cc2)c1 | 3.91 µM (active) |
| Cc1cccc(OCC(=O)Nc2cccc(C)c2C)c1 | > 40 µM |
| Cc1ccc(O)c(NC(=O)COc2ccc(I)cc2)c1 | 0.0269 µM (active) |
| Cc1[nH]c(=O)c(C(=O)C=Cc2ccc(I)cc2)c2c1CCCC2 | > 40 µM |
| Cc1ccc(O)c(NC(=O)COc2ccc(F)cc2)c1 | 0.0825 µM (active) |
| Cc1ccc(O)c(NC(=O)COc2ccc(Cl)cc2)c1 | 1.39 µM (active) |
| COc1cccc(Nc2ncnc3cc(OC)c(OC)cc23)c1 | > 40 µM |
| Cc1[nH]c(=O)c(C(=O)C=Cc2ccc(Cl)cc2Cl)c2c1CCCC2 | 1.45 µM (active) |
| Cc1cccc(OCC(=O)Nc2ccc(O)cc2)c1 | 6.62 µM (active) |
| COc1ccccc1OCC(=O)Nc1cc(C)ccc1O | 0.018 µM (active) |
| Cc1ccc(C=CC(=O)c2c3c(c(C)[nH]c2=O)CCCC3)cc1 | 3.34 µM (active) |
| Cc1ccc(O)c(NC(=O)COc2cc(C)c(Cl)c(C)c2)c1 | 6.17 µM (active) |
| Cc1cc(C)cc(NC(=O)COc2cccc(C)c2)c1 | > 40 µM |
| CC(C)c1cc(C=C(C#N)C(=O)NCCCc2ccccc2)cc(C(C)C)c1O | 4.29 µM (active) |
| Cc1[nH]c(=O)c(C(=O)C=Cc2ccc(Br)cc2)c2c1CCCC2 | 2.57 µM (active) |
| O=C(COc1ccccc1)Nc1ncccn1 | > 40 µM |
| CCS(=O)(=O)c1ccc(O)c(NC(=O)COc2cccc(C)c2)c1 | > 40 µM |
| Cc1cccc(OCC(=O)Nc2cc(C)c(C)cc2O)c1 | > 40 µM |
| C/C(=C\c1ccccc1F)C(=O)c1c(C)cc(C)[nH]c1=O | > 40 µM |

| SMILES | IC50 |
| --- | --- |
| Cc1cc(C)c(C(=O)/C=C/c2ccccc2F)c(=O)[nH]1 | 0.69 µM (active) |
| COc1cc2ncnc(Nc3ccc(O)c(Br)c3)c2cc1OC | 3.64 µM (active) |
| COc1ccc(OCC(=O)Nc2cc(C)ccc2O)cc1 | 2.01 µM (active) |
| Cc1ccc(O)c(NC(=O)COc2cccc3ccccc23)c1 | 1.95 µM (active) |
| COc1cc2ncnc(Nc3cccc(Cl)c3)c2cc1OC | > 40 µM |
| CCc1cccc(Nc2ncnc3cc(OCCOC)c(OCCOC)cc23)c1 | > 40 µM |
| Cc1cc2ncc(-c3ccc(O)c(O)c3)nc2cc1C | 0.36 µM (active) |
| COc1cc2ncnc(NC(C)C)c2cc1OC | > 40 µM |
| COc1cc2ncnc(Nc3cccc(C)c3)c2cc1OC | > 40 µM |
| C=CCNc1ncnc2cc(OC)c(OC)cc12 | > 40 µM |
| COCCOc1cc2nc[nH]c(=O)c2cc1OCCOC | > 40 µM |
| COCCOc1cc2ncnc(Nc3cccc(C#Cc4ccc(-c5ccccc5)cc4)c3)c2cc1OCCOC | > 40 µM |
| COc1cc2ncnc(NC3CCCCC3)c2cc1OC | > 40 µM |
| Cc1[nH]c(=O)c(C(=O)C=Cc2cccc(Br)c2)c2c1CCCC2 | 0.67 µM (active) |
| COc1cc2ncnc(Nc3ccc(F)c(F)c3)c2cc1OC | > 40 µM |
| COc1cc2ncnc(Nc3cccc(Br)c3)c2cc1OC | > 40 µM |
| N#Cc1ccccc1NC(=O)COc1ccc2c(c1)OCO2 | > 40 µM |
| Cc1ccc(O)c(NC(=O)COc2ccccc2C)c1 | 3.84 µM (active) |
